Drawing on PubChem BioAssay (NCI), this text covers growth for 27 compounds.

Molecules are shown by their SMILES. About 83,000 compounds went through this panel and 20% of them were active in at least one assay; those are over-represented in the sample as a whole.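 A percent growth of 40 corresponds to 60% growth inhibition; 0 means no net growth; -100 means all cells died. Active threshold: below 10.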 Values without a mark were called inactive. Active and inactive are the calls of the source.

Experiment in all cases: NCI-60 one-dose screen, 48 h (100 = growth as untreated, 0 = no growth, -100 = all killed)
Holding throughout (conditions): 10 µM unless noted

Experiment [1] has as its system T-47D breast.
Experiment [2] relates to BT-549 breast.
For experiment [3], the system named is MDA-MB-435 melanoma.
The test system of experiment [4] is SW-620 colon.
The subject of experiment [5] is MCF7 breast.
Experiment [6] concerns HCT-116 colon.
In experiment [7] the test system is HCC-2998 colon.
The subject of experiment [8] is KM12 colon.

Regarding `COc1cnc2c(c1)C(=O)c1c-2n(CCCCl)c(=O)c2ccncc12`, the growth in experiment [1] was 28.9%; in experiment [2] it was 56.8%; in experiment [3], 79.2%; in experiment [4] it was 36.3%; in experiment [5] it was 17.9%; in experiment [6] it was 40.4%. Besides, the figures for the growth in experiment [7] and in experiment [8] were 75.6% and 67.8%, respectively.

As for `CCN(CC)CCCN1C(=O)c2c(c(C)c3c(oc4ccc(O)cc43)c2C)C1=O`, the growth in experiment [1] was 87.2%; in experiment [2], 96.6%; in experiment [3], 93.4%; in experiment [4] it was -37% (active); in experiment [5], 65.8%; in experiment [6], -77.9% (active). Moreover, the growth was 67% in experiment [7] and 70.7% in experiment [8].

`CC1CCN(C(=O)CCCl)c2ccccc21` (stereo unspecified): the growth is 121% in experiment [1]; 96.3% in experiment [2]; 123% in experiment [3]; 91.3% in experiment [4]; 97.5% in experiment [5]; 97.3% in experiment [6]. In addition, the growth in experiment [7] is 86.1%; in experiment [8] it was 102%.

For `CCN(CC)c1ccc(CNc2cc(C)nc3ccccc23)cc1`, the growth in experiment [1] was 39%; in experiment [2] it was 71.6%; in experiment [3] it was 65.7%; in experiment [4], 76.9%; in experiment [5], 39.2%; in experiment [6], 52.1%. The growth in experiment [7] was 42.1%; in experiment [8], 71.9%.

With `CCOC(=O)c1cc(C(=O)c2cc(OC)c(OC)c(OC)c2)n2ccccc12`, the growth in experiment [1] is 47.5%; in experiment [2] it was 40%; in experiment [3], -41.8% (active); in experiment [4] it was 29.8%; in experiment [5] it was 23.7%; in experiment [6], 18.9%. For the same compound, the values for the growth in experiment [7] and in experiment [8] were 39.4% and 25.2%, respectively.

For `CC(=O)OC[C@]12CC[C@@H]([C@@H](C)c3nnc(-c4ccncc4)o3)[C@@H]1[C@H]1CC[C@@H]3[C@@]4(C)CC[C@H](OC(C)=O)C(C)(C)[C@@H]4CC[C@@]3(C)[C@]1(C)CC2`, the growth is 66.5% in experiment [1]; 74.6% in experiment [2]; 87% in experiment [3]; 66.3% in experiment [4]; 84.9% in experiment [5]; 45.2% in experiment [6]. Moreover, the growth in experiment [7] is 101%; in experiment [8] it was 93.5%.

With `Fc1cc(Nc2ccc3c(OCCCN4CCOCC4)cccc3n2)ccc1Cl`, the growth in experiment [1] is 48.2%; in experiment [2] it was 57.9%; in experiment [3], 32%; in experiment [4], -32.2% (active); in experiment [5], 14.2%; in experiment [6], 3.61% (active). Besides, the growth in experiment [7] is -58.2% (active); in experiment [8], -21.8% (active).

Take `COc1ccc(C(=O)N2c3ccccc3Sc3ccccc32)c(C(F)(F)F)c1`: the growth was 52.3% in experiment [1]; 10.7% in experiment [2]; -25% (active) in experiment [3]; 24.7% in experiment [4]; 17% in experiment [5]; 6.57% (active) in experiment [6]. In addition, the growth in experiment [7] was 26%; in experiment [8] it was 18%.

In the case of `CC(C)(C)n1cc(-c2ccnc(NCCCNS(=O)(=O)c3cccc4ccccc34)c2)c(-c2cccc(F)c2)n1`, the growth in experiment [1] is 34%; in experiment [2] it was 65.4%; in experiment [3], 90.4%; in experiment [4], 92.4%; in experiment [5], 52.9%; in experiment [6], 53.5%. Also, the values for the growth in experiment [7] and in experiment [8] were 82.8% and 76.6%, respectively.

With `Cc1nc2cc(O)c(O)cc2cc1Oc1ccc(NC(=O)Nc2ccc(Cl)c(Cl)c2)cc1`, the growth in experiment [1] was 62.2%; in experiment [2] it was 82.2%; in experiment [3], 54.2%; in experiment [4], 49.3%; in experiment [5] it was 76.2%; in experiment [6] it was 44.6%. Further, the results for the growth in experiment [7] and in experiment [8] were 93.4% and 74.6%, respectively.

`CC/C(Cc1ccccc1)=C(\c1ccc(OCCCN(C)C)cc1)c1ccc(OC(=O)NCc2ccccc2)cc1`: the growth in experiment [1] is 52.7%; in experiment [2], 95%; in experiment [3] it was 77.6%; in experiment [4], 14.5%; in experiment [5], 15.6%; in experiment [6], 10.4%. Further, the growth is 70.4% in experiment [7] and 72.8% in experiment [8].

`Nn1c(=O)c(=O)[nH]c2c(cnn2-c2ccccc2)c1=O`: the growth was 108% in experiment [1]; 114% in experiment [2]; 107% in experiment [3]; 110% in experiment [4]; 99.4% in experiment [5]; 108% in experiment [6]. The growth is 105% in experiment [7] and 107% in experiment [8].

On to `N#C/C(=C\c1cn(Cc2ccccc2)c2ccccc12)C(=O)Nc1ncc(Cc2ccccc2Cl)s1`, for which the growth in experiment [1] was -29.3% (active); in experiment [2], 52.8%; in experiment [3], -15.1% (active); in experiment [4], 2.61% (active); in experiment [5], 23.8%; in experiment [6] it was 0.288% (active). The values for the growth in experiment [7] and in experiment [8] were 58.4% and 26.4%, respectively.

On to `COc1ccc2c(c1)c(-c1nc(-c3c[nH]c4ncccc34)cs1)cn2CCCN1CCOCC1`, for which the growth in experiment [1] is 31.7%; in experiment [2], 52.2%; in experiment [3], 47%; in experiment [4], 21.2%; in experiment [5], 13.3%; in experiment [6] it was 25.3%. In addition, the growth in experiment [7] is 65.5%; in experiment [8] it was 17%.

`COc1cc(-c2nc3c(ncc4ccc(=O)n(-c5ccccc5)c43)s2)cc(OC)c1OC`: the growth is 37.9% in experiment [1]; 61.8% in experiment [2]; 81% in experiment [3]; 89.4% in experiment [4]; 55.1% in experiment [5]; 79.6% in experiment [6]. Besides, the growth was 85% in experiment [7] and 79.3% in experiment [8].

Regarding `CC1C=CC(OC(=O)C(C)(O)CCC(O)(C(=O)OC2CC(O)C(C(C)C)CC2(C)O)C(C)C)(C(C)C)CC1` (stereo unspecified), the growth is -47.1% [4.63 µM] (active) in experiment [1]; -81% [4.63 µM] (active) in experiment [2]; -92% [4.63 µM] (active) in experiment [3]; -67.8% [4.63 µM] (active) in experiment [4]; -67.6% [4.63 µM] (active) in experiment [5]; -40% [4.63 µM] (active) in experiment [6]. Further, the growth in experiment [7] is -72.8% [4.63 µM] (active); in experiment [8] it was -77.4% [4.63 µM] (active).

Consider `CN(CCCNC(=O)CCOCCOCCOCCNC(=O)Cc1ccc2ccc3cccc4ccc1c2c34)CCCNc1cc(-c2ccc3ccccc3c2)nc2ccccc12`, for which the growth in experiment [1] was -80.9% (active); in experiment [2] it was -83.6% (active); in experiment [3] it was -79.6% (active); in experiment [4], -79.6% (active); in experiment [5], -82.3% (active); in experiment [6], -98.2% (active). In addition, the growth in experiment [7] is -87.4% (active); in experiment [8], -86.6% (active).

As to `Fc1ccc2[nH]cc(-c3nc(-c4c[nH]c5ccncc45)cs3)c2c1`, the growth in experiment [1] was -30.3% (active); in experiment [2], 70%; in experiment [3], -75.3% (active); in experiment [4], -63.5% (active); in experiment [5] it was -46.7% (active); in experiment [6] it was -85.6% (active). Besides, the results for the growth in experiment [7] and in experiment [8] were -74.3% (active) and -67.1% (active), respectively.

Turning to `C=C1C(=O)O[C@H]2[C@H]1CC/C(COC(=O)c1ccc(C(=O)O)s1)=C\CC[C@@]1(C)O[C@@H]21`, the growth in experiment [1] was 43%; in experiment [2] it was 42.9%; in experiment [3] it was 11.7%; in experiment [4] it was 4.69% (active); in experiment [5], 13%; in experiment [6] it was 11.4%. Moreover, the growth is 61.6% in experiment [7] and 55.6% in experiment [8].

For the compound `C#CC#CC#CC#CC#CC#CC#CC#CC[C@@H]1OC[C@@H](COC(=O)O[C@@H](C(=O)O[C@H]2C[C@@]3(O)[C@@H](OC(=O)c4ccccc4)[C@@H]4[C@]5(OC(C)=O)CO[C@@H]5C[C@H](O)[C@@]4(C)C(=O)[C@H](OC(C)=O)C(=C2C)C3(C)C)[C@@H](NC(=O)c2ccccc2)c2ccccc2)O1`, the growth in experiment [1] is 91.3%; in experiment [2], 17%; in experiment [3] it was 101%; in experiment [4], 101%; in experiment [5], 13.6%; in experiment [6] it was 7.34% (active). The growth in experiment [7] is -43.9% (active); in experiment [8] it was 96.6%.

In the case of `Cc1cccc(Oc2ccc(Nc3ncnc4ccc(NC(=O)CN5CCN(C)CC5)cc34)cc2Cl)c1`, the growth in experiment [1] is 7.58% (active); in experiment [2], 70.3%; in experiment [3], -67.8% (active); in experiment [4] it was 3.68% (active); in experiment [5], 7.21% (active); in experiment [6], 12.3%. The growth in experiment [7] was 19.3%; in experiment [8], 30.7%.

Turning to `Cc1nc2sc(C(=O)Nc3cccc(Br)c3C)c(N)c2cc1C(O)c1ccccc1` (stereo unspecified), the growth in experiment [1] was 25.3%; in experiment [2], 28.2%; in experiment [3], 3.98% (active); in experiment [4], 20.4%; in experiment [5], 10.9%; in experiment [6], 6.83% (active). Besides, the growth in experiment [7] is 11.3%; in experiment [8], 5.99% (active).

For `COc1ccc(C(=O)/C=C/c2ccc(N3CCCCC3)cc2)cc1OC`, the growth in experiment [1] was 76.6%; in experiment [2], 87.4%; in experiment [3], 103%; in experiment [4], 102%; in experiment [5], 90.4%; in experiment [6] it was 82.7%. For the same compound, the values for the growth in experiment [7] and in experiment [8] were 107% and 98.9%, respectively.

With `O=C(/C=C/c1ccc(Cl)cc1)c1cccc(OCCCOc2cccc(C(=O)/C=C/c3ccc(Cl)cc3)c2)c1`, the growth is 78% in experiment [1]; 105% in experiment [2]; 101% in experiment [3]; 98.6% in experiment [4]; 21.1% in experiment [5]; 26% in experiment [6]. Besides, the figures for the growth in experiment [7] and in experiment [8] were 104% and 103%, respectively.

For `Cc1c(Cl)cccc1C(=O)Nc1nc2c(s1)CN(C(=O)c1ccc(C(F)(F)F)cc1)CC2`, the growth was 60.9% in experiment [1]; 24.8% in experiment [2]; -12.4% (active) in experiment [3]; 18.6% in experiment [4]; 17.3% in experiment [5]; 8.9% (active) in experiment [6]. Further, the growth in experiment [7] is 28.4%; in experiment [8], 18.9%.

As to `CC(=O)c1ccc(Nc2nccc(-c3ccc4ccccc4c3)n2)cc1`, the growth is 88.1% in experiment [1]; 101% in experiment [2]; 69.1% in experiment [3]; 98.6% in experiment [4]; 75.8% in experiment [5]; 104% in experiment [6]. The results for the growth in experiment [7] and in experiment [8] were 104% and 81.8%, respectively.

With `CC1(C)CC[C@]23CC[C@]4(C)[C@H](CC[C@@H]5[C@@]6(C)C/C(=C/c7ccncc7)C(=O)C(C)(C)[C@@H]6CC[C@]54C)[C@H]2[C@H]1OC3`, the growth in experiment [1] was 41.5%; in experiment [2], 99.3%; in experiment [3], 66.6%; in experiment [4], 61.3%; in experiment [5] it was 55.3%; in experiment [6] it was 50%. The results for the growth in experiment [7] and in experiment [8] were 93% and 68.4%, respectively.
